Measured values taken from PubChem BioAssay (NCATS).
Inconclusive results are not listed. Unless noted, calls come from the whole dose curve; as a rule, active = well fitted curve in either direction with a large enough effect (not every such curve was filed as active); inconclusive = small, poorly fitted or top-dose-only effect, or another doubt; inactive = flat fitted curve, though single readings scatter.

Columns and labels:
[1] = AP1 Signaling Pathway (AID 357); settings: ME-180 AP-1-bla reporter, EGF-induced, beta-lactamase ratio, 5 h; at 17.2 µM (top of the series) unless noted;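 note: ME-180 reporter cells stimulated with EGF at its EC50 level; % is set by controls: 0 for no effect and ±100 for the full control effect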
Procedure, shortened: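 A ratiometric CCF4 readout (405 nm excitation; 460 and 530 nm emission) quantified AP-1-driven beta-lactamase in ME-180 cells after 5 h with compound and EC50 EGF; AC50 values were derived for activators and inhibitors.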

[2] = NFAT Signaling Pathway (AID 444); settings: Jurkat NFAT-bla M1, carbachol, beta-lactamase ratio, 5 h; at 17.2 µM (top of the series) unless noted;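 note: carbachol stimulus at about its EC50 of 1 µM final; % is set by controls: 0 for no effect and ±100 for the full control effect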
Procedure, shortened: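 Read-out: CCF4 FRET ratio (460 nm/530 nm) after 1 h RT dye loading, used for %activity and AC50 from titration series. Cells: Jurkat NFAT-β-lactamase/M1 line, treated with compound plus 1 uM carbachol for 5 h, 37 °C.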

[3] = Stat Signaling Pathway (AID 446); settings: ME-180 SIE beta-lactamase reporter, IL-6 stimulated, 5 h; at 17.2 µM (top of the series) unless noted;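 note: ME-180 cervical cancer cells given 40 pM IL-6 alongside compound; SIE-controlled beta-lactamase reporter measured as 460/530 nm FRET emission ratio; % is set by controls: 0 for no effect and ±100 for the full control effect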
Procedure, shortened: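 ME-180 SIE-bla cells; overnight plating; cpd + IL-6 40 pM, 5 h, 37 C; LiveBLAzer 2.5 h RT; 460/530 nm emission ratio. Normalized to 300 pM IL-6 and 125 nM JAK inhibitor controls.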

[4] = molecular target: Glucocorticoid receptor (Homo sapiens) (UniProt P04150); test: GR-GFP Redistribution (AID 450;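 active = compounds whose dose series gives a full or clear partial fitted curve of increased nuclear translocation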; note: potency is the fitted concentration of half-maximal effect)
Chain of Glucocorticoid receptor (Homo sapiens) (P04150 whole entry, looked up): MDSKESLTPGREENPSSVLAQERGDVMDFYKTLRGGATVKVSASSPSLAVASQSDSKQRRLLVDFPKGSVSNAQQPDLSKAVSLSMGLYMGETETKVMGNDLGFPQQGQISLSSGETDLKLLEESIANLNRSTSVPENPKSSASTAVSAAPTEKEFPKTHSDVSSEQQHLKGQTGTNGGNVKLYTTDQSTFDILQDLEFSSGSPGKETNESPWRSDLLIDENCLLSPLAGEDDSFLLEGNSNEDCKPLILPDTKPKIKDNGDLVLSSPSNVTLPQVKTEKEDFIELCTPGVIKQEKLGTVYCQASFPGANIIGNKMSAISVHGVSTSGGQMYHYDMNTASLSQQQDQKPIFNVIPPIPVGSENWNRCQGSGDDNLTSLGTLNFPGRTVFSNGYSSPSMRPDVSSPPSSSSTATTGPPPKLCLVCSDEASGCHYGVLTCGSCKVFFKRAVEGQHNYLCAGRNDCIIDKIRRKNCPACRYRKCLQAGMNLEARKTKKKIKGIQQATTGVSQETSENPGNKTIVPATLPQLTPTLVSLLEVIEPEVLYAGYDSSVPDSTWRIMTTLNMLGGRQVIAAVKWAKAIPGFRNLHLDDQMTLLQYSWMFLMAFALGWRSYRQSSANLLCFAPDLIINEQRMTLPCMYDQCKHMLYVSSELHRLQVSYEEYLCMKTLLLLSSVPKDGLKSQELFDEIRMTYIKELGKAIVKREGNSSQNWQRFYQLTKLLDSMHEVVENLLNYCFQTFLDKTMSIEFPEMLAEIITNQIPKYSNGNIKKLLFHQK

CCCCCC(=O)N1CC2(CC)CN(C(=O)CCCCC)CC(CC)(C1)C2=O
inactive: activity change, negative = inhibition [1] -3.04% | activity change, negative = inhibition [2] -17.5% | activity, negative = inhibition [3] 4.63% | Potency [4] > 20.6 µM

Cc1ccc(N(CN2C(=O)NC(C)(C)C2=O)CN2C(=O)NC(C)(C)C2=O)cc1
inactive: activity change, negative = inhibition [1] 5% | activity change, negative = inhibition [2] 15.5% | activity, negative = inhibition [3] 5.53% | Potency [4] > 20.6 µM

O=C1C(=O)N(CCN2CCOCC2)C(c2ccccn2)/C1=C(/O)c1ccccc1 (stereo not given)
inactive: activity change, negative = inhibition [1] -4.12% | activity change, negative = inhibition [2] 3.29% | activity, negative = inhibition [3] -1.75% | Potency [4] > 20.6 µM

CCOC(=O)NC(Nc1sc2c(c1C(N)=O)CCCC2)(C(=O)OCC)C(F)(F)F (stereo not given)
inactive: activity change, negative = inhibition [1] -6.03% | activity change, negative = inhibition [2] -0.536% | activity, negative = inhibition [3] -7.59% | Potency [4] > 20.6 µM

Cc1nc2c(o1)CCc1ccccc1C2O (stereo not given)
inactive: activity change, negative = inhibition [1] 8.51% | activity change, negative = inhibition [2] 3.41% | activity, negative = inhibition [3] 5.73% | Potency [4] > 20.6 µM

O=C(c1cccc2ccccc12)N1CCC(N2CCN(c3ccccc3)CC2)CC1
inactive: activity change, negative = inhibition [1] -7.39% | activity change, negative = inhibition [2] -0.0782% | activity, negative = inhibition [3] -1.11% | Potency [4] > 20.6 µM

CCCc1[nH]n(-c2nc3ccccc3s2)c(=O)c1C=NCCN1CCOCC1
inactive: activity change, negative = inhibition [1] -6.38% | activity change, negative = inhibition [2] -13.8% | activity, negative = inhibition [3] -4.13% | Potency [4] > 20.6 µM

Cc1c(O)c(CN2CCCC(C)C2)cc2c3c(c(=O)oc12)CCC3 (stereo not given)
inactive: activity change, negative = inhibition [1] 13.2% | activity change, negative = inhibition [2] -10.5% | activity, negative = inhibition [3] 6.92% | Potency [4] > 20.6 µM

Cc1ccccc1OCC(O)Cn1c(N2CCN(c3ccccc3)CC2)nc2c1c(=O)[nH]c(=O)n2C (stereo not given)
inactive: activity change, negative = inhibition [1] 14.4% | activity change, negative = inhibition [2] -4.3% | activity, negative = inhibition [3] -10.5% | Potency [4] > 20.6 µM

COCCNc1oc(-c2ccc(C)cc2)nc1C#N
inactive: activity change, negative = inhibition [1] -6.25% | activity change, negative = inhibition [2] 1.1% | activity, negative = inhibition [3] 0.279% | Potency [4] > 20.6 µM

C/C(=N\O)C(=O)NCCCNCCCN(C)C
inactive: activity change, negative = inhibition [1] 2.66% | activity change, negative = inhibition [2] -0.0528% | activity, negative = inhibition [3] 14.2% | Potency [4] > 20.6 µM

COc1ccc(C2=Nn3c(nnc3-c3cccnc3)SC2)cc1OC
inactive: activity change, negative = inhibition [1] -11.2% | activity change, negative = inhibition [2] -23% | activity, negative = inhibition [3] -17.6% | Potency [4] > 20.6 µM

CSc1nnc(C)c(=O)[nH]1
inactive: activity change, negative = inhibition [1] -4.3% | activity change, negative = inhibition [2] -8.38% | activity, negative = inhibition [3] 14.8% | Potency [4] > 20.6 µM

Cc1cccc(N)c1SC1CCCCC1O (stereo not given)
inactive: activity change, negative = inhibition [1] -3.66% | activity change, negative = inhibition [2] -1.33% | activity, negative = inhibition [3] 2.62% | Potency [4] > 20.6 µM

COc1cc(NC2=CC(=O)CC(C)(C)C2)cc(OC)c1OC
inactive: activity change, negative = inhibition [1] 7.47% | activity change, negative = inhibition [2] -11.1% | activity, negative = inhibition [3] 15.1% | Potency [4] > 20.6 µM

CCOc1ccc(Br)cc1CC(=O)O
inactive: activity change, negative = inhibition [1] 8.45% | activity change, negative = inhibition [2] -5.28% | activity, negative = inhibition [3] 12.6% | Potency [4] > 20.6 µM

O=C(CN1C(=O)c2ccccc2S1(=O)=O)c1ccccc1
inactive: activity change, negative = inhibition [1] 9.24% | activity change, negative = inhibition [2] -11.7% | activity, negative = inhibition [3] 3.52% | Potency [4] > 20.6 µM

COC(=O)C1=C(C)N=C2SC(C)C(=O)N2C1/C=C/c1ccccc1OC (stereo not given)
inactive: activity change, negative = inhibition [1] 2.3% | activity change, negative = inhibition [2] -16.8% | activity, negative = inhibition [3] -6.43% | Potency [4] > 20.6 µM

CCc1nc(N2CCOCC2)c(C#N)c2c1CCCC2
inactive: activity change, negative = inhibition [1] -3.85% | activity change, negative = inhibition [2] -21.8% | activity, negative = inhibition [3] -7.54% | Potency [4] > 20.6 µM

CCCCn1c(C)cc2cc(O)ccc21
inactive: activity change, negative = inhibition [1] -15.1% | activity change, negative = inhibition [2] -5.83% | activity, negative = inhibition [3] -8.99% | Potency [4] > 20.6 µM

COc1ccc(OC)c(C2C(C#N)=C(N)Oc3cc(C)n(Cc4ccccn4)c(=O)c32)c1 (stereo not given)
inactive: activity change, negative = inhibition [1] 1.88% | activity change, negative = inhibition [2] -20.4% | activity, negative = inhibition [3] -2.84% | Potency [4] > 20.6 µM

COC(=O)Cn1cc(C(=O)OC)cc(Br)c1=O
inactive: activity change, negative = inhibition [1] 8.29% | activity change, negative = inhibition [2] 0.926% | activity, negative = inhibition [3] -0.311% | Potency [4] > 20.6 µM

CC12CN3CC(=O)N4CC5(C)CN(CC(C)(C4)C5=O)C(=O)CN(C1)CC(C)(C3)C2=O
inactive: activity change, negative = inhibition [1] -1.13% | activity change, negative = inhibition [2] 2.81% | activity, negative = inhibition [3] 0.401% | Potency [4] > 20.6 µM

COc1cccc(OC)c1C(=O)Nc1nc2ccc(S(C)(=O)=O)cc2s1
inactive: activity change, negative = inhibition [1] -25.1% | activity change, negative = inhibition [2] 21% | activity, negative = inhibition [3] -10.6% | Potency [4] > 20.6 µM

N/C(=N\c1nc2ccccc2o1)NC(=O)c1ccccc1NC(=O)c1ccccc1
inactive: activity change, negative = inhibition [1] 14.1% | activity change, negative = inhibition [2] -14.2% | activity, negative = inhibition [3] -27.8% | Potency [4] > 20.6 µM
